The panel holds about 83,000 compounds, 20% with a hit somewhere; the sample as a whole holds those more often.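 Each cell line was grown in a 96-well plate and treated with one concentration of compound for 48 hours. Values below 10 were considered active.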 A number with no mark means an inactive call. Calls of active or inactive are those of the source.
Legend:
Assay in all cases: NCI-60 one-dose screen, 48 h (100 = growth as untreated, 0 = no growth, -100 = all killed)
Settings in all cases: 10 µM
T-47D breast = tested on: T-47D breast
BT-549 breast = tested on: BT-549 breast
MDA-MB-435 melanoma = tested on: MDA-MB-435 melanoma
SW-620 colon = tested on: SW-620 colon
MCF7 breast = tested on: MCF7 breast
HCT-116 colon = tested on: HCT-116 colon
HCC-2998 colon = tested on: HCC-2998 colon
KM12 colon = tested on: KM12 colon
MDA-MB-468 breast = tested on: MDA-MB-468 breast

SMILES | growth (T-47D breast) | growth (BT-549 breast) | growth (MDA-MB-435 melanoma) | growth (SW-620 colon) | growth (MCF7 breast) | growth (HCT-116 colon) | growth (HCC-2998 colon) | growth (KM12 colon) | growth (MDA-MB-468 breast)
CCOC(=O)C1=C(N)N(c2ccccc2)C2=C(C(=O)CC(C)(C)C2)C1c1ccccc1OC (configuration not stated) | 92.7% | 105% | 112% | 107% | 89.7% | 101% | 101% | 113% | 88.7%
CN1C(=O)N(C)C2SC(N/N=C/c3ccc(F)cc3)=NC21 (configuration not stated) | 37.9% | 9.3% (active) | -28.8% (active) | 30.1% | 21.6% | 24.9% | 69.8% | 28.2% | -12.3% (active)
CC(=O)Nc1nc(-c2ccc(N3CCN(C)CC3)c(NS(=O)(=O)c3cccc4c(N(C)C)cccc34)c2)cs1 | 35.6% | 36.6% | 51.5% | 70.9% | 34.9% | 28.2% | 43% | 59.8% | 58.2%
O=C1CCC(N2Cc3cc(NC(=O)COc4ccccc4)ccc3C2=O)C(=O)N1 (configuration not stated) | 49.2% | 4.38% (active) | 88.1% | 55.2% | 70.3% | 103% | 83.5% | 74.5% | -25.1% (active)
COc1cc(-c2nc3cc(Cl)c(Cl)cc3[nH]2)ccc1OCc1nnc(-c2ccc(Br)cc2)o1 | -38.4% (active) | -73.4% (active) | -18.7% (active) | 21.6% | 5.68% (active) | 2.89% (active) | 69.2% | 46.1% | -10.9% (active)
COC[C@@H](CC(C)C)N=C1NC(=O)/C(=C/c2ccc3ncoc3c2)N1 | -4.84% (active) | 2.39% (active) | 17.3% | 0.318% (active) | 1.91% (active) | 22.8% | 36.7% | 16.4% | -31.1% (active)
N#Cc1ccc(-c2nn(-c3ccc(C(=O)O)cc3)cc2CNc2ccc(Oc3ccccc3)cc2)cc1 | 22.6% | -5.49% (active) | 63.6% | 59.3% | 59.8% | 16.7% | 11.5% | 16.3% | 103%
N#C/C(=C\c1ccc(N(c2ccccc2)c2ccccc2)cc1)C(N)=O | -26.7% (active) | 69.6% | 92.7% | 45.6% | 6.51% (active) | 14.9% | 73.7% | 78.6% | -91.2% (active)
CC1(c2ccccc2)NC(=O)N(CC(=O)Nc2ccc(C(=O)/C=C/c3ccc(Cl)cc3)cc2)C1=O (configuration not stated) | 10.4% | 1.57% (active) | -76.4% (active) | -58.9% (active) | -66.6% (active) | -69.1% (active) | -99.1% (active) | -81.4% (active) | -9.47% (active)
O=C(c1ccc(O)cc1)C1[C@H](c2ccc(Br)cc2)[C@@H](c2ccccc2)NC12C(=O)Nc1ccc(Br)cc12 (some centres not stated) | 22.2% | 39.3% | -25.1% (active) | -28% (active) | -18% (active) | 8.14% (active) | -83.9% (active) | -24.7% (active) | -54% (active)
COC(=O)c1c(C(=O)OC)c2n(c1C)[C@@H]([C@@H](C)[C@H]1CC[C@H]3[C@@H]4CCC5=CC(=O)CC[C@]5(C)[C@H]4CC[C@]13C)SC2 | 4.62% (active) | -3.38% (active) | 22.4% | 34.2% | 4.29% (active) | 23.2% | 45% | 25.8% | 11.2%
COc1ccc([C@H]2C(C(=O)c3ccc(Cl)cc3)C3(N[C@@H]2c2ccccc2)C(=O)Nc2ccc(Cl)cc23)cc1 (some centres not stated) | 9.93% (active) | 7.71% (active) | -57.5% (active) | 4.15% (active) | -4.24% (active) | 2.1% (active) | -59.3% (active) | -23.4% (active) | -3.62% (active)
CCOC(=O)C1NN(c2ccc(S(N)(=O)=O)cc2)c2nc3nc(-c4cccs4)cc(-c4cccs4)c3c(=O)n21 (configuration not stated) | 85.4% | 50.1% | 106% | 93.1% | 74.2% | 81.2% | 107% | 69.7% | 99.5%
O=C1NC(=NC2CCCCCC2)N/C1=C\c1ccc2ncoc2c1 | 18.9% | 9.37% (active) | 37.8% | 11.3% | 13% | 23.5% | 68.8% | 30% | -3.48% (active)
CC1(c2ccccc2)NC(=O)N(CC(=O)Nc2ccc(C(=O)/C=C/c3ccc(Br)cc3)cc2)C1=O (configuration not stated) | 14.3% | 25.4% | -44% (active) | 32.7% | -42.6% (active) | -69.7% (active) | 10.5% | -27.8% (active) | -8.76% (active)
C=C(C)[C@@H]1CC[C@]2(C)[C@H](CC=C3[C@@H]4CC(C)(C)CC[C@]4(C(=O)N4CCOCC4)CC[C@]32C)[C@@]1(C)CCCN | -88.1% (active) | -85.3% (active) | -99.5% (active) | -65.1% (active) | -70.7% (active) | -54.2% (active) | -81.1% (active) | -82.3% (active) | -96% (active)
COc1ccc(-c2ccc(/C=N/NC(=O)c3[nH]c4ccc(Br)cc4c3-c3ccccc3)o2)cc1 | 37.4% | 75.6% | -45.1% (active) | 32.4% | 10.3% | 18.3% | 63% | 39.8% | -2.91% (active)
Cc1ccc(/C=C/C(=O)c2ccc(NC(=O)CSc3nnc(-c4c[nH]c5ccccc45)n3-c3ccccc3)cc2)c(C)c1 | 36.9% | 52.8% | 49.5% | 33.2% | 3.33% (active) | -4.32% (active) | 74.1% | 66.6% | 22%
